The supplement of paper PMC12340641
In all, about 1,000 compounds were measured (“relative growth in counter assay (no AraC = 100%, AraC + DMSO = 0%)”: median about -1.1, highest 2% from about 20 on). Shown is part of a subset that was picked to be rich in the highest values.

Each molecule was assayed on HEK293FT dCK*-only (assay: relative growth in counter assay (no AraC = 100%, AraC + DMSO = 0%); higher = more growth rescue independent of IKZF1). Conditions: compound concentration: 5 uM; AraC concentration: 0.3 uM; overnight pretreatment + 4 days AraC.
Procedure: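 Growth recovery screen of the molecular-glue-like (Specs) library. HEK293FT cells expressing a dCK*-IKZF1 fusion (primary) or dCK* alone (counter) were pretreated overnight with compound at 5 uM, then given 0.3 uM AraC for 4 days. Hoechst nuclei were counted by imaging. Primary: normalised to pomalidomide (100%) and DMSO (0%), mean of 2 replicates. Counter: normalised to no-AraC (100%) and AraC+DMSO (0%), single replicate.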

Structure (SMILES) | relative growth in counter assay
CCCc1cnc(Nc2cccc(C3CN(C(=O)C4CCCCC4)CCO3)n2)s1 (stereo not drawn) | -12.3%
O=C1CCCC/C1=C/Nc1ccc(S(=O)(=O)Nc2cnc3ccccc3n2)cc1 | -1.17%
COCC(=O)N1CCC(c2cccc(Nc3nc(C)cs3)n2)CC1 | 14%
CC(=O)Nc1ccc(S(=O)(=O)N(Cc2ccccc2)c2ccccn2)cc1 | 21%
CC(=O)N1CCCC(c2csc(Nc3ccc(C)cn3)n2)C1 (stereo not drawn) | 2.06%
O=C1CCCN1CCOCC(=O)N1CCOC(c2cccc(Nc3nccs3)n2)C1 (stereo not drawn) | -1.14%
CC(=O)N1CCCC1c1csc(Nc2ccccn2)n1 (stereo not drawn) | 6.68%
COc1cc(NS(=O)(=O)c2ccc(Nc3nc(-c4c(C)nc5ncccn45)cs3)cc2)nc(OC)n1 | 2.39%
Cn1nccc1/C=C/C(=O)N1CCCC(c2csc(Nc3ccccn3)n2)C1 (stereo not drawn) | 29%
Cc1csc(Nc2cccc(CC3CCN(CC(=O)N(C)C)CC3)n2)n1 | 7.9%
Nc1ccc(C(=O)N2CCCC2c2cccc(Nc3nccs3)n2)cn1 (stereo not drawn) | -0.6%
O=C(Nc1ccc(S(=O)(=O)Nc2ncccn2)cc1)c1ccc(Br)cc1 | 1.1%
O=C(CSc1nnc2c(n1)[nH]c1ccc(Cl)cc12)Nc1ccc(Cl)cc1 | 3.64%
COC(C)(C)C(=O)N1CCOC(c2cccc(Nc3ncc(C)s3)n2)C1 (stereo not drawn) | -13%
Cc1cnc(NC(=O)CN2CCC(c3cccc(Nc4nc(C)c(C)s4)n3)CC2)s1 | 24.2%
Cc1cc(C)nc(NS(=O)(=O)c2ccc(NC(=O)CSc3nnnn3-c3ccccc3)cc2)n1 | 1.47%
Cc1ccc(OCC(=O)Nc2ccc(S(=O)(=O)Nc3ncccn3)cc2)cc1C | 2.12%
Cc1cc(C)nc(NS(=O)(=O)c2ccc(NC(=O)C(C)C)cc2)n1 | 2.66%
CC(=O)Oc1cccc(N2C(=O)c3ccc(Oc4ccc(N)cc4)cc3C2=O)c1 | -2.02%
Cc1cc(C)nc(NS(=O)(=O)c2ccc(NC(=O)C(C)Oc3ccccc3F)cc2)n1 (stereo not drawn) | 5.27%
Cc1cnc(Nc2cccc(C3CN(C(=O)C4(c5ccccc5)CC4)CCO3)n2)s1 (stereo not drawn) | -7.66%
COC1CCCC(C(=O)N2CCOC(c3cccc(Nc4ncc(C)s4)n3)C2)C1 (stereo not drawn) | -9.41%
CC(=O)N1CCCC(c2csc(Nc3ccccn3)n2)C1 (stereo not drawn) | 0.33%
O=C(C1CNCCO1)N1CCC(c2cccc(Nc3ncc(-c4ccccc4)s3)n2)CC1 (stereo not drawn) | 1.14%
Cc1csc(Nc2cccc(C3CN(C(=O)CCc4nc(C)no4)CCO3)n2)n1 (stereo not drawn) | 4.72%

Structure (SMILES) | relative growth in counter assay
Cn1c(SCC(=O)Nc2ccccn2)nc2ccccc21 | 0.85%
COc1cccc(OC)c1C(=O)N1CCOC(c2cccc(Nc3nc(C)cs3)n2)C1 (stereo not drawn) | 10.3%
COc1ccc(C(=O)Nc2ccc(S(=O)(=O)Nc3ccccn3)cc2)cc1OC | 2.76%
Cc1ccc(C(C)(C)C(=O)N2CCCC2c2cccc(Nc3ncc(C)s3)n2)cc1 (stereo not drawn) | -21%
Cc1nc(Nc2cccc(C3CCN(CC(=O)N4CCC(C)CC4)CC3)n2)sc1C | 26.6%
Cc1nc(Nc2cccc(C3CN(C(=O)c4cn5cccc(C)c5n4)CCO3)n2)sc1C (stereo not drawn) | 2.16%
Cn1nccc1/C=C/C(=O)N1CCCC1c1csc(Nc2ccccn2)n1 (stereo not drawn) | -0.93%
COc1ccc(CCC(=O)N2CCOC(c3cccc(Nc4nc(C)cs4)n3)C2)cc1 (stereo not drawn) | 19.5%
COc1cc(NS(=O)(=O)c2ccc(NC(=O)c3ccc([N+](=O)[O-])cc3)cc2)nc(OC)n1 | 4.43%
CC(C)CC(C(=O)Nc1ccc(S(=O)(=O)Nc2ccccn2)cc1)N1C(=O)c2ccccc2C1=O (stereo not drawn) | 0.21%
Cc1cc(NS(=O)(=O)c2ccc(NC(=O)c3ccccc3)cc2)nc(C)n1 | 0.4%
CC(=O)Nc1ccc(-c2csc(Nc3ccccn3)n2)cc1 | 15.7%
Cc1csc(Nc2cccc(C3CN(C(=O)COc4c(C)cccc4C)CCO3)n2)n1 (stereo not drawn) | 1.27%
Cc1nc(Nc2cccc(C3CN(CC(=O)N4CCC(C)CC4)CCO3)n2)sc1C (stereo not drawn) | 7.05%
COCC(C)NC(=O)CN1CCC(c2cccc(Nc3ncc(C)s3)n2)CC1 (stereo not drawn) | -1.08%
O=C(C1CCCCC1)N1CCOC(c2cccc(Nc3nccs3)n2)C1 (stereo not drawn) | -5.66%
Cc1csc(Nc2cccc(C3CCCN3C(=O)c3ccc4c(c3)CCCN4C)n2)n1 (stereo not drawn) | 13.3%
COc1cc(NS(=O)(=O)c2ccc(NCc3ccccc3O)cc2)nc(OC)n1 | -0.72%
Cc1cnc(Nc2cccc(C3CN(C(=O)COc4cccc(F)c4)CCO3)n2)s1 (stereo not drawn) | -7.34%
Cc1cnc(Nc2cccc(C3CCN(CC(=O)N(C)C4CCCCC4)CC3)n2)s1 | -15.6%
NC(=O)CN1CCCCC1c1csc(Nc2ccccn2)n1 (stereo not drawn) | 8.38%
CC1CCc2cc(F)ccc2N1C(=O)CSc1nnc2c(n1)[nH]c1ccccc12 (stereo not drawn) | 6.61%
CC(C)(C)c1ccccc1OCC(=O)Nc1ccc(S(=O)(=O)Nc2ncccn2)cc1 | -1.93%
CC(C)(N)C(=O)N1CCC(c2cccc(Nc3ncc(-c4cccnc4)s3)n2)CC1 | -23.8%
O=C(Nc1ccc(S(=O)(=O)Nc2ccccn2)cc1)c1cccc(Cl)c1 | -0.42%

Structure (SMILES) | relative growth in counter assay
Cc1cc(C)cc(OCC(=O)Nc2ccc(S(=O)(=O)Nc3cc(C)nc(C)n3)cc2)c1 | 7.68%
COCC(C)NC(=O)CN1CCC(c2cccc(Nc3nc(C)c(C)s3)n2)CC1 (stereo not drawn) | 25.6%
Cc1ccnc(NS(=O)(=O)c2ccc(NC(=O)c3ccc(-c4ccccc4)cc3)cc2)n1 | 0.76%
COc1cccc(OC)c1C(=O)Nc1ccc(S(=O)(=O)Nc2nccc(C)n2)cc1 | -1.58%
CCOCCC(=O)Nc1ccc(S(=O)(=O)Nc2nccc(C)n2)cc1 | -2.85%
O=C(/C=C/c1ccccc1)N1CCCC(c2csc(Nc3ccccn3)n2)C1 (stereo not drawn) | 34.8%
Cc1cnc(Nc2cccc(C3CN(C(=O)C4CCCC(C)C4)CCO3)n2)s1 (stereo not drawn) | -12.6%
CCCc1cnc(Nc2cccc(C3CCN(C(=O)C4CCCCN4CCO)CC3)n2)s1 (stereo not drawn) | -7.08%
CNC(=O)C1(c2cccc(Nc3ncc(C)s3)n2)CCN(C(=O)C2CCCCC2)CC1 | -21.2%
Cc1cc(C)nc(NS(=O)(=O)c2ccc(NC(=O)CCN3C(=O)c4ccccc4C3=O)cc2)n1 | -7.05%
CCC(Oc1ccccc1)C(=O)Nc1ccc(S(=O)(=O)Nc2ncccn2)cc1 (stereo not drawn) | 27.4%
COc1ccccc1OCC(=O)Nc1ccc(S(=O)(=O)Nc2nc(C)cc(C)n2)cc1 | -7.04%
Cc1ccc(CC(=O)N2CCOC(c3cccc(Nc4nccs4)n3)C2)cc1C (stereo not drawn) | -4.97%
CC(C)(C)C(=O)N1CCC(Cc2ccc(Nc3ncc(-c4ccc(F)cc4)s3)nc2)CC1 | 12.2%
O=C(O)CCOCCOCCOCCNc1cc2c(cc1F)C(=O)N(C1CCC(=O)NC1=O)C2=O (stereo not drawn) | 0.94%
Cc1ccnc(Nc2nc(-c3sc(NC(=O)c4ccccc4)nc3C)cs2)c1 | 68.2%
Cc1ccnc(NS(=O)(=O)c2ccc(NC(=O)c3ccco3)cc2)n1 | 3.62%
Cc1csc(Nc2cccc(C3CCCN3C(=O)c3ccc4[nH]c(C(C)C)nc4c3)n2)n1 (stereo not drawn) | 30.5%
CC(C)(C)c1ccccc1OCC(=O)Nc1ccc(S(=O)(=O)Nc2ccccn2)cc1 | 4.41%
CCN1CC(C(=O)N2CCC(c3cccc(Nc4ncc(C)s4)n3)CC2)CC1=O (stereo not drawn) | -1.29%
CC(=O)N1CCC(c2csc(Nc3ccc(F)cn3)n2)CC1 | 4.68%
CCOCCC(=O)Nc1ccc(S(=O)(=O)Nc2ncccn2)cc1 | 3.97%
CN(C)CC(=O)N1CCCC1c1cccc(Nc2nccs2)n1 (stereo not drawn) | -0.55%
COc1cccc(C(=O)Nc2ccc(S(=O)(=O)Nc3cc(C)nc(C)n3)cc2)c1 | 0.7%
Cc1cc(C)c2[nH]c3nc(SCC(=O)Nc4ccc(Cl)cc4)nnc3c2c1 | -17.9%

Structure (SMILES) | relative growth in counter assay
CC(=O)N1CCC(Cc2cccc(Nc3nccs3)n2)CC1 | -8.99%
O=C(Nc1ccc(S(=O)(=O)Nc2ncccn2)cc1)c1ccccc1Br | -0.83%
O=C(C1CCCCC1)N1CCOC(c2cccc(Nc3ncc(Cc4cccc(Cl)c4)s3)n2)C1 (stereo not drawn) | 13.1%
Cc1csc(Nc2cccc(C3CCCN3CC(N)=O)n2)n1 (stereo not drawn) | 16.8%
Cc1cccc(OCC(=O)Nc2ccc(S(=O)(=O)Nc3nc(C)cc(C)n3)cc2)c1 | -12%
O=S(=O)(Nc1ncccn1)c1ccc(-n2cnnn2)cc1 | -1.47%
Cn1nccc1/C=C/C(=O)N1CCCC(c2cc3ccccc3c(Nc3nccs3)n2)C1 (stereo not drawn) | -13.3%
O=C1c2ccc(Oc3ccc(NC(=O)C(F)(F)F)cc3)cc2C(=O)N1c1ccc(O)cc1 | -3.44%
O=C(/C=C/c1ccccc1)N1CCCC1c1csc(Nc2ccccn2)n1 (stereo not drawn) | -3.28%
Cc1cnc(Nc2cccc(C3CN(C(=O)C(C)(C)C)CCO3)n2)s1 (stereo not drawn) | -10.3%
Cc1cc(C)nc(NS(=O)(=O)c2ccc(NC(=O)CSc3nccn3C)cc2)n1 | 2.1%
CCCC(=O)Nc1ccc(S(=O)(=O)Nc2nc(C)cc(C)n2)cc1 | -9.14%
Cc1ccc(OCC(=O)Nc2ccc(S(=O)(=O)Nc3cc(C)nc(C)n3)cc2)c(C)c1 | -2.7%
Cc1cnc(NC(=O)CN2CCC(c3cccc(Nc4ncc(C)s4)n3)CC2)s1 | -16.5%
COc1ccc(Br)cc1/C=N/NS(=O)(=O)c1ccccc1 | -21.2%
Cc1cc(NS(=O)(=O)c2ccc(NC(=O)COc3ccc(C(C)C)cc3)cc2)nc(C)n1 | -0.57%
Cc1cnc(Nc2cccc(C3CN(C(=O)CCOc4cccc(F)c4)CCO3)n2)s1 (stereo not drawn) | 19.7%
COc1ccc2[nH]c3nc(SCC(=O)Nc4cccc(F)c4)nnc3c2c1 | -13.9%
CN(CC(=O)N1CCOC(c2cccc(Nc3nccs3)n2)C1)Cc1ccccc1F (stereo not drawn) | 0.79%
CNC(=O)C(c1cccc(Nc2ncc(C)s2)n1)C1CCN(C(=O)[C@H](CC(C)C)NC(=O)OC(C)(C)C)CC1 (stereo partly drawn) | 8.97%
O=C(CC(c1ccccc1)c1ccccc1)Nc1ccc(S(=O)(=O)Nc2ncccn2)cc1 | -1.59%
Cc1ccccc1N1C(=O)c2ccc(Oc3ccc(N)cc3)cc2C1=O | 12.7%
O=C(CS(=O)(=O)c1ccccc1)Nc1ccc(S(=O)(=O)Nc2ncccn2)cc1 | 8.67%
